Many of the other results were omitted from the sample, so hits are more common in it than they were.
CD11b adhes inh = inhibitors of CD11b/CD18 adhesion to fibrinogen, primary screen, K562 cells, luminescence | Integrin beta-2 (Homo sapiens) + Integrin alpha-M (Homo sapiens), P05107+P11215 | ATPlite luminescence; Mn2+ added to activate the integrin | inhibition, % at 10 µM | 0.54% of 93,000 active | AID 1497, 2009;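 active = primary inhibition of 50% or more at 10 µM, then 40% or more on retest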
Target sequence (P05107 whole entry, looked up, other chains not shown): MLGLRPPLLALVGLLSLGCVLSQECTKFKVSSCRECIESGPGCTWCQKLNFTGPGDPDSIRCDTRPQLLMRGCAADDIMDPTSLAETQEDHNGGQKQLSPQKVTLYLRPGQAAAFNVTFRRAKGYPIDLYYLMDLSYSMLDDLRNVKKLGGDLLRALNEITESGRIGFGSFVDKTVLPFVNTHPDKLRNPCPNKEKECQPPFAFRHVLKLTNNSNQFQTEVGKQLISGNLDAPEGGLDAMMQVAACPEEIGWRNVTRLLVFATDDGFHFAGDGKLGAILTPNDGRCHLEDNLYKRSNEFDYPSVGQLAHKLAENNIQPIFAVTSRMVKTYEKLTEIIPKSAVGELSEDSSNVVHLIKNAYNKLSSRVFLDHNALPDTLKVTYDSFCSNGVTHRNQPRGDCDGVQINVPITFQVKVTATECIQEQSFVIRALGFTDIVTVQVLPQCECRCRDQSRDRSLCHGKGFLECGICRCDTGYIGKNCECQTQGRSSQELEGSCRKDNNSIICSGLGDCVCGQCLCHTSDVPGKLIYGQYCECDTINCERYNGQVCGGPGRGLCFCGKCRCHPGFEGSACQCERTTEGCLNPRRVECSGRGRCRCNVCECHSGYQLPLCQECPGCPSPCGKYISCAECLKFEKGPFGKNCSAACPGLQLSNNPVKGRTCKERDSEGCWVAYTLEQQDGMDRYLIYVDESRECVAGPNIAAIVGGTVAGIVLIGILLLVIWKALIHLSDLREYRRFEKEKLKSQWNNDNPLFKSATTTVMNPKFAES
Cav32 inh = Cav3.2 calcium influx blockers – cell-based, Fluo-4 calcium fluorescence, FDSS, MLSMR library, primary screen; Voltage-dependent T-type calcium channel subunit alpha-1H (Homo sapiens), O95180; Cav3.2-expressing cells; hits give low values; B-score at 10 µM; 4% of 100,000 active; AID 449739, 2010;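 active = single-dose well whose peak fluorescence ratio is a statistical outlier from its plate by either plate-standardised score or position-corrected B-score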
CD11b adhes enh = enhancers of CD11b/CD18 adhesion to fibrinogen, primary screen, K562 cells, luminescence. Integrin beta-2 (Homo sapiens) + Integrin alpha-M (Homo sapiens), P05107+P11215. ATPlite luminescence. activation, % at 10 µM. 0.07% of 93,000 active;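 active = 10 µM primary screen giving 50% or more activity, confirmed by 40% or more on retest at that dose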
E coli WT exp = growth inhibitors of wild-type E. coli, primary screen, strain BW25113, expanded library, OD600 | OD600 absorbance | growth inhibition, % at 100 µM | 0.15% of 98,000 active | AID 710, 2007;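 active = growth inhibition above about 50% at one test dose, limit read from the data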;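 note: growth measured after 20 h incubation at 37 °C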
Of the large screens only hits and unclear results are named; the others gave an inactive call.

O=c1c2ccccc2nc(SCc2cc(F)cc3c2OCOC3)n1Cc1ccco1	Cav32 inh -6
O=S1(=O)CCC(N=Cc2cc(Br)ccc2O)C1 (centres undefined)	Cav32 inh -12
CCCc1cc2c(cc1NC(=O)c1ccc(Br)cc1)OCO2	none (no result: CD11b adhes inh, CD11b adhes enh)
Cc1ccsc1/C=N/NC(=O)CSCc1ccc(Cl)cc1	Cav32 inh -5.18
COc1cc(C(c2nnnn2C2CCCC2)N2CCc3ccccc3C2)ccc1O (centres undefined)	none
CCOC(=O)c1cnc(SCCc2ccccc2)nc1N	none
Fc1ccc(Cn2nnnc2C(c2ccc(Cl)cc2)N2CCSCC2)cc1 (centres undefined)	Cav32 inh -7.1
O[C@H]1COC2C1OC[C@@H]2O (some centres undefined)	none (no result: CD11b adhes inh, CD11b adhes enh, E coli WT exp)
COc1ccc(OC)c(S(=O)(=O)N2CCC(C(=O)Nc3ccc(C)c(C)c3)CC2)c1	Cav32 inh -7.2 (no result: CD11b adhes inh, CD11b adhes enh)
O=C(CCCSc1nnnn1-c1cccc2ccccc12)c1ccc(F)cc1	Cav32 inh -4.6
C/C(=N\NC(=O)CSc1nc(C)cc(C)n1)c1cccc([N+](=O)[O-])c1	none (no result: Cav32 inh, E coli WT exp)
CCn1c(SCc2ccc(C)cc2)nnc1C1CCN(S(=O)(=O)c2ccc(OC)cc2)CC1	Cav32 inh -4.77 (no result: CD11b adhes inh, CD11b adhes enh)
Cc1cccc(-c2nc(CS(=O)CC(=O)NCc3cccs3)c(C)o2)c1 (centres undefined)	none
Cc1c(C(=O)NC2CCCc3ccccc32)oc2ccc(S(=O)(=O)N3CCOCC3)cc12 (centres undefined)	CD11b adhes enh 57
CC1(C)Cc2c(sc3c2c(=N)n(Cc2ccco2)c(=O)n3CC(=O)Nc2ccc(Cl)cc2)CO1	none (no result: E coli WT exp)
COc1ccc(C(c2nnnn2C2CCCCC2)N2CCN(c3ccccc3)CC2)cc1 (centres undefined)	none (no result: Cav32 inh, E coli WT exp)
COc1ccccc1CNC(=O)COC(=O)[C@H](Cc1c[nH]c2ccccc12)NC(=O)c1cccs1	none (no result: Cav32 inh, E coli WT exp)
CCCNC(=O)c1cccc(Cn2nc(C)c(Br)c2C)c1	none
COc1cc(-c2cn(S(=O)(=O)c3cccc4nsnc34)nc2N)cc(OC)c1OC	none
CCN(CC)S(=O)(=O)c1cccc(NC(=O)c2cc(=O)[nH]c3ccccc23)c1	none (no result: Cav32 inh, E coli WT exp)
Cc1[nH]n(-c2ccccc2)c(=O)c1/C=N/c1ccccn1	none (no result: CD11b adhes inh, Cav32 inh, CD11b adhes enh)
CCOC(=O)CSc1ncc(OC)c(Sc2ccc(OC)cc2)n1	Cav32 inh -6.6 (no result: CD11b adhes inh, CD11b adhes enh)
Cn1c(=O)c2c(nc(SCc3ccccc3)n2Cc2ccc(Cl)cc2)n(C)c1=O	Cav32 inh -4.4 (no result: CD11b adhes inh, CD11b adhes enh, E coli WT exp)
O=C(NC1CCCCC1)N1CCSC1=Nc1ccccc1	Cav32 inh -4
COc1ccc(/C=N/NC(=O)c2cccc([N+](=O)[O-])c2)cc1OC(=O)c1ccccc1	none
Cc1ccc2cc(C(c3nnnn3Cc3ccccc3)N3CCN(c4ccccc4)CC3)c(=O)[nH]c2c1 (centres undefined)	none (no result: Cav32 inh)
Cc1cc(C)cc(NS(=O)(=O)c2cnc(Cl)c(Cl)c2)c1	Cav32 inh -5.6
O=C(COC(=O)CNC(=O)c1ccc(Cl)cc1)Nc1ccc(Cl)cc1C(F)(F)F	none (no result: Cav32 inh, E coli WT exp)
COc1ccc(/C(O)=C/C(=O)C(=O)Nc2c(C)n(C)n(-c3ccccc3)c2=O)cc1	none
Cc1nn(Cc2c(F)c(F)c(F)c(F)c2F)c(C)c1NC(=O)c1ccc(COc2ccccc2Cl)o1	none (no result: CD11b adhes inh, Cav32 inh, CD11b adhes enh)
CCCCSc1ncc(C(=O)OCC)c(N)n1	Cav32 inh -4.6 (no result: CD11b adhes inh, CD11b adhes enh, E coli WT exp)
CC(C)Sc1nc2c(c(=O)n(C)c(=O)n2C)n1Cc1ccc(Cl)cc1	Cav32 inh -4.5
C=CCNC(=O)c1ccccc1NC(=O)Cc1ccccc1[N+](=O)[O-]	none (no result: Cav32 inh, E coli WT exp)
COc1ccc(C(c2nnnn2C2CCCC2)N2CCC(C)CC2)c(OC)c1 (centres undefined)	none (no result: Cav32 inh)
CCNc1nc(CN2CCCCC2)nc2scc(-c3ccccc3)c12	CD11b adhes inh 78 (no result: Cav32 inh, E coli WT exp)
CCOc1ccc(NC(=O)CN2CCN(CC(=O)Nc3cccc(F)c3)CC2)cc1	none
Cc1nn(Cc2c(F)c(F)c(F)c(F)c2F)c(C)c1NC(=O)c1ccc(COc2ccc(F)cc2)o1	Cav32 inh -4.91 (no result: CD11b adhes inh, CD11b adhes enh)
C=CCNC(=S)N1CCN(c2ncc3c(=O)c(C(=O)O)cn(CC)c3n2)CC1	E coli WT exp 100
Cc1ccc(C)c(S(=O)(=O)NCc2ccc(C(=O)N3CCC(Cc4ccccc4)CC3)cc2)c1	Cav32 inh -3.9
Cc1c(C(=O)NCC2CCCO2)oc2ccc(S(=O)(=O)N3CC(C)CC(C)C3)cc12 (centres undefined)	Cav32 inh -4
Cc1cccc(C)c1-n1c(C)cc(/C=C2\NC(=O)NC2=O)c1C	Cav32 inh -6.8 (no result: CD11b adhes inh, CD11b adhes enh, E coli WT exp)
Cc1c(Cl)cccc1NC(=O)CCC(=O)N/N=C/c1ccc[nH]1	none (no result: Cav32 inh, E coli WT exp)
O=C(NCc1ccc(C(F)(F)F)cc1)C12CN(Cc3ccccc3)CC1C(c1cccc([N+](=O)[O-])c1)=NO2 (centres undefined)	Cav32 inh -3.2
COc1ccccc1-c1nnc2sc(COc3ccc(Cl)cc3)nn12	Cav32 inh -2.8
COc1ccc(OC)c(C(=O)N2CCC(C(=O)c3ccc(F)cc3)CC2)c1	none (no result: CD11b adhes inh, CD11b adhes enh, E coli WT exp)
CC(=O)c1cc2c(cc1NS(=O)(=O)c1ccc3c(c1)OCCO3)OCO2	none
Cc1ccccc1OCC(=O)N/N=C/c1ccc(Sc2nc3ccccc3s2)o1	Cav32 inh -6.8
O=C1Nc2ccccc2C1(c1ccccc1)c1ccccc1	Cav32 inh -9.5
COc1ccc(N(C)C(=O)c2ccc3nc(-c4ccccc4)c(-c4ccccc4)nc3c2)cc1	Cav32 inh -8.8
COc1ccc(Nc2nc3ccccc3nc2C)cc1	Cav32 inh -3.83
CNCC(O)Cn1c(C(F)(F)F)nc2ccccc21 (centres undefined)	none (no result: CD11b adhes inh, CD11b adhes enh, E coli WT exp)
COCc1nnc(NS(=O)(=O)c2c(C)cc(C)cc2C)s1	none
Cc1nc(NCc2ccc3c(c2)OCO3)c2oc3ccccc3c2n1	none (no result: CD11b adhes inh, CD11b adhes enh)
CCN(CC)CC(O)Cn1c2ccccc2c2ccccc21 (centres undefined)	none
CN1CCCC1CCNC1C2CC3CC(C2)CC1C3 (centres undefined)	none (no result: CD11b adhes inh, Cav32 inh, CD11b adhes enh)
COc1ccc(C(CC(=O)O)NS(=O)(=O)c2ccc(C)cc2)cc1OC (centres undefined)	none (no result: Cav32 inh)
CS(=O)(=O)N(CC(=O)Nc1ccccc1Sc1ccccc1)C1CCCCC1	Cav32 inh -5.9
COc1ccc(NC(=O)C2CCCN(S(=O)(=O)c3ccc(C)cc3)C2)cc1OC (centres undefined)	none (no result: CD11b adhes inh, CD11b adhes enh, E coli WT exp)
O=C1CSC(c2cn(-c3ccccc3)nc2-c2ccccc2)N1Cc1ccco1 (centres undefined)	Cav32 inh -4.7
Clc1ccc(CSc2nccn2Cc2ccccc2)cc1	Cav32 inh -5 (no result: CD11b adhes inh, CD11b adhes enh)
Cc1ccc(C(=O)Cn2nnc3ccccc32)cc1	none (no result: CD11b adhes inh, CD11b adhes enh)
COc1ccc(Cn2nnnc2C(c2cccs2)N2CCCCCC2)cc1 (centres undefined)	Cav32 inh -4.1
Cc1sc2nc(SCC(=O)NCc3ccco3)n(-c3ccccc3)c(=O)c2c1C	none
CCOc1ccccc1NC(=O)C1CCCN(S(=O)(=O)c2ccc(OC)c(C)c2)C1 (centres undefined)	Cav32 inh -4.6
CCC(=O)Nc1nnc(-c2ccco2)o1	none

Screens from PubChem BioAssay.
